Screen size: about 5,500 compounds; about 2,000 (36%) were called active. Roughly 18% stayed inconclusive and do not appear here. Rule as the data show it: active = normalized growth mostly below about 0.91 (no sharp cut-off); inconclusive = no clear call, values can overlap the other calls; inactive = mostly above about 0.92. Some of the results follow.
Assay: chemical genetic growth profiling, strain panel (AID 1159580);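 also: tested at 20 µM; growth read once vehicle control cultures reached saturation at 30 °C; 1 = growth at the plate median or of vehicle wells; lower values mean less growth of the strain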
Details: S. cerevisiae deletion strains, growth OD

Measured: normalized growth

CC(C)(C)C(=O)C(Oc1ccc(Cl)cc1)n1cncn1 (stereo not given)
inactive: locus YGL167C, strain pmr1, hits give low values 0.923
active: locus YAL021C, strain ccr4, hits give low values 0.639 | locus YAL026C, strain drs2, hits give low values 0.081 | locus YAL030W, strain snc1, hits give low values 0.133 | locus YBL061C, strain skt5, hits give low values 0.136 | locus YBR009C, strain hhf1, hits give low values 0.133 | locus YBR023C, strain chs3, hits give low values 0.131 | locus YBR171W, strain sec66, hits give low values 0.591 | locus YBR231C, strain swc5, hits give low values 0.119 | locus YBR279W, strain paf1, hits give low values 0.198 | locus YCL011C, strain gbp2, hits give low values 0.124 | locus YCL016C, strain dcc1, hits give low values 0.129 | locus YCL061C, strain MRC1, hits give low values 0.203 | locus YCL069W, strain vba3, hits give low values 0.106 | locus YCR088W, strain abp1, hits give low values 0.25 | locus YDL005C, strain med2, hits give low values 0.565 | locus YDL040C, strain nat1, hits give low values 0.272 | locus YDR001C, strain nth1, hits give low values 0.221 | locus YDR069C, strain doa4, hits give low values 0.655 | locus YDR137W, strain rgp1, hits give low values 0.779 | locus YDR159W, strain sac3, hits give low values 0.171 | locus YDR195W, strain ref2 0.573 | locus YDR297W, strain sur2, hits give low values 0.19 | locus YDR334W, strain swr1, hits give low values 0.141 | locus YDR335W, strain msn5, hits give low values 0.223 | locus YDR392W, strain spt3, hits give low values 0.104 | locus YEL003W, strain gim4, hits give low values 0.154 | locus YEL037C, strain rad23, hits give low values 0.268 | locus YEL061C, strain CIN8 (second series), hits give low values 0.139 | locus YER015W, strain faa2, hits give low values 0.201 | locus YER016W, strain bim1, hits give low values 0.187 | locus YER111C, strain swi4, hits give low values 0.758 | locus YER155C, strain BEM2 (second series), hits give low values 0.746 | locus YFR010W, strain ubp6, hits give low values 0.558 | locus YGL173C, strain kem1, hits give low values 0.701 | locus YGL227W, strain vid30, hits give low values 0.158 | locus YGL240W, strain doc1, hits give low values 0.714 | locus YGL253W, strain hxk2, hits give low values 0.0776 | locus YHR013C, strain ard1, hits give low values 0.162 | locus YHR027C, strain rpn1, hits give low values 0.337 | locus YHR030C, strain SLT2, hits give low values 0.113 | locus YHR079C, strain IRE1, hits give low values 0.264 | locus YHR142W, strain chs7, hits give low values 0.107 | locus YJL092W, strain hpr5, hits give low values 0.177 | locus YJL095W, strain BCK1 (second series), hits give low values 0.0779 | locus YJL095W, strain BCK1, hits give low values 0.129 | locus YJL115W, strain asf1, hits give low values 0.396 | locus YJL129C, strain trk1, hits give low values 0.183 | locus YJL154C, strain vps35, hits give low values 0.409 | locus YJL164C, strain tpk1, hits give low values 0.11 | locus YJL166W, strain qcr8, hits give low values 0.109 | locus YJL187C, strain SWE1, hits give low values 0.135 | locus YJR066W, strain TOR1, hits give low values 0.14 | locus YKL160W, strain elf1, hits give low values 0.112 | locus YKR026C, strain gcn3, hits give low values 0.47 | locus YKR091W, strain srl3, hits give low values 0.247 | locus YLL001W, strain dnm1, hits give low values 0.168 | locus YLL026W, hits give low values 0.0984 | locus YLL041C, strain sdh2, hits give low values 0.159 | locus YLR027C, strain aat2, hits give low values 0.115 | locus YLR113W, strain HOG1, hits give low values 0.308 | locus YLR221C, strain rsa3, hits give low values 0.118 | locus YLR258W, strain gsy2, hits give low values 0.133 | locus YLR262C, strain YPT6 (second series), hits give low values 0.66 | locus YLR320W, strain mms22, hits give low values 0.125 | locus YLR342W, strain FKS1, hits give low values 0.155 | locus YLR357W, strain rsc2, hits give low values 0.513 | locus YLR370C, strain arc18, hits give low values 0.184 | locus YLR384C, strain iki3, hits give low values 0.672 | locus YML120C, strain ndi1, hits give low values 0.153 | locus YMR058W, strain fet3, hits give low values 0.184 | locus YMR125W, strain sto1, hits give low values 0.147 | locus YMR129W, hits give low values 0.161 | locus YMR205C, strain PFK2, hits give low values 0.172 | locus YMR231W, strain pep5, hits give low values 0.805 | locus YNL071W, strain lat1, hits give low values 0.0893 | locus YNL183C, strain NPR1, hits give low values 0.178 | locus YNL209W, strain ssb2, hits give low values 0.394 | locus YNL248C, strain rpa49, hits give low values 0.142 | locus YNL322C, strain KRE1 (second series), hits give low values 0.228 | locus YNR049C, strain mso1, hits give low values 0.159 | locus YOR001W, strain rrp6, hits give low values 0.181 | locus YOR070C, strain gyp1, hits give low values 0.0975 | locus YOR080W, strain dia2, hits give low values 0.259 | locus YOR083W, strain WHI5, hits give low values 0.257 | locus YOR106W, strain vam3, hits give low values 0.211 | locus YOR231W, strain MKK1, hits give low values 0.273 | locus YOR265W, strain rbl2, hits give low values 0.164 | locus YOR270C, strain vph1, hits give low values 0.123 | locus YOR290C, strain snf2, hits give low values 0.153 | locus YPL051W, strain arl3, hits give low values 0.357 | locus YPL078C, strain atp4, hits give low values 0.203 | locus YPL106C, strain sse1, hits give low values 0.156 | locus YPL240C, strain hsp82, hits give low values 0.166 | locus YPL256C, strain CLN2, hits give low values 0.357

— PubChem BioAssay AID1159580 (chemical genetic matrix, 2015)
